# Laboratory results reported in PubChem BioAssay (NCI).
# This is part of a sample that, as a whole, favours compounds with a hit. Of some 83,000 tested, about 20% had one in any assay.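 How to read the values: 0–100, growth inhibition (40 = 60% inhibited); 0, no net growth; -100 to 0, cell death (-40 = 40% of starting cells died; -100 = all dead).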 Unmarked numbers belong to inactive results. Calls of active or inactive are those of the source. The calls were made as follows: active = growth percent below 10; inactive = the rest.
# Assays:
# Assay in all cases: NCI-60 one-dose screen, 48 h (100 = growth as untreated, 0 = no growth, -100 = all killed)
# Settings in all cases: 10 µM unless noted
# [1] = test system: HCT-15 colon
# [2] = test system: HT29 colon
# [3] = test system: SNB-75 CNS
# [4] = test system: SNB-19 CNS
# [5] = test system: U251 CNS
# [6] = test system: PC-3 prostate
# [7] = test system: SK-MEL-5 melanoma
# [8] = test system: UACC-62 melanoma
# [9] = test system: LOX IMVI melanoma
# [10] = test system: SK-MEL-2 melanoma
# [11] = test system: EKVX NSCLC
# [12] = test system: SN12C renal
# [13] = test system: UO-31 renal
# [14] = test system: TK-10 renal
# [15] = test system: ACHN renal
# [16] = test system: CAKI-1 renal
# [17] = test system: CCRF-CEM leukemia
# [18] = test system: MOLT-4 leukemia
# [19] = test system: SK-MEL-28 melanoma
# [20] = test system: A498 renal
SMILES,growth [1],growth [2],growth [3],growth [4],growth [5],growth [6],growth [7],growth [8],growth [9],growth [10],growth [11],growth [12],growth [13],growth [14],growth [15],growth [16],growth [17],growth [18],growth [19] [%],growth [20] [%]
CCOC(=O)c1ccc2c(c1)ncn2-c1ccc(NC(=O)Nc2cccc(C)c2)cc1,13.6%,49.1%,87.6%,49.8%,46.1%,67.4%,83.2%,71.3%,5.37% (active),85.4%,84.7%,69.6%,66.6%,123%,66.7%,74.6%,45.8%,43.2%,–,–
CC(=O)c1ccc(NS(=O)(=O)c2cccc(C(=O)Nc3ccc(Br)cc3)c2)cc1,68.2% [25 µM],87.4% [25 µM],78.3% [25 µM],60.4% [25 µM],70.8% [25 µM],60.4% [25 µM],-19.8% [25 µM] (active),26.5% [25 µM],62.7% [25 µM],41% [25 µM],34.2% [25 µM],64.7% [25 µM],53.8% [25 µM],91.3% [25 µM],73.3% [25 µM],52.8% [25 µM],61.6% [25 µM],53.7% [25 µM],–,–
COc1cc(/C=N/O)nc(-c2ccccn2)c1,26.7%,32.6%,43%,23.1%,21.3%,49.5%,-22.1% (active),4.54% (active),3.54% (active),25.6%,23.4%,15.5%,3.15% (active),35.3%,9.42% (active),18.4%,9.2% (active),12%,–,–
CC(C)=CCC[C@](C)(O)[C@H]1CC[C@]2(C)[C@@H]1CC[C@@H]1[C@@]3(C)C/C(=C/c4ccccc4)C(=O)C(C)(C)[C@@H]3CC[C@]12C,93.6%,99.9%,67.2%,88%,85.8%,79.6%,98.7%,88.2%,–,98.3%,96.4%,91%,66.7%,63.8%,96.3%,53.7%,87.8%,–,104,85.6
CCCOc1ccc(/C=N/Nc2cc(C)nc3ccc(Br)cc23)cc1,-20.9% (active),26.5%,105%,101%,25.7%,87.6%,100%,96.1%,59.9%,93%,81.7%,84.4%,–,–,97.7%,91.3%,28.3%,73.9%,102,–
CC(C)(C)c1cc(/C=N/NC(=O)c2ccccc2NC(=O)c2cccs2)c(O)c(C(C)(C)C)c1,17.1%,25.3%,34.9%,40.6%,13.8%,30.3%,22.9%,13.1%,-34.2% (active),36.9%,35%,40.6%,10.7%,28.8%,21.9%,19.8%,4.59% (active),16.5%,–,–
CCCC/C=N/NC(=S)NCc1ccccc1,95.8%,101%,86%,95.9%,97.1%,86.1%,97.1%,93.8%,97.3%,106%,101%,96.1%,93.3%,103%,99.4%,100%,99.1%,95%,–,–
N#C/C(=C\c1ccc([N+](=O)[O-])s1)c1nc2cc(Br)ccc2s1,-52.1% (active),21.8%,12%,7.78% (active),-20.5% (active),-49% (active),-97.7% (active),17%,-54.1% (active),-41.1% (active),-30.8% (active),-30.1% (active),-52.1% (active),4.33% (active),-56.8% (active),-2.73% (active),-19.5% (active),-18.8% (active),–,–
CCCCCCOc1ccc(/C=N/Nc2cc(C)nc3ccc(Cl)cc23)cc1,-87.2% (active),-42.3% (active),-44.6% (active),2.26% (active),-68.2% (active),-39.4% (active),81.4%,76.8%,-94.5% (active),93.9%,56.2%,-84.6% (active),-89.8% (active),-51.4% (active),-92% (active),3.33% (active),-9.5% (active),-26% (active),–,–
O=C1Nc2cc(-c3cccc([N+](=O)[O-])c3)ccc2/C1=C/c1ccc[nH]1,28%,91.1%,64.6%,101%,98.8%,86.8%,70.3%,83.9%,90%,88.1%,29.8%,101%,68.6%,65.6%,92.3%,80.9%,91.5%,97.4%,–,–
COc1ccc2[nH]c(=O)c(CN3CCN(c4nccc(-c5ccc(Cl)cc5)n4)CC3)cc2c1,91.8%,78.2%,99.9%,78.8%,81.2%,73.6%,94.6%,94.4%,99.6%,93.1%,96.4%,88.8%,80.7%,–,81.9%,86.7%,85.1%,75.5%,–,–
CCOc1cccc(-c2nc(N)nc(Nc3ccccc3SSc3ccccc3Nc3nc(N)nc(-c4cccc(OCC)c4)n3)n2)c1,18.5%,110%,90.5%,55.1%,8.24% (active),29.5%,88%,66.2%,4.82% (active),98.1%,60.5%,32.9%,-25.5% (active),102%,59.5%,8.02% (active),46.5%,56.7%,–,–
Nc1ccccc1NC(=O)c1ccc(-n2nc(-c3ccccc3)c3ccccc32)cc1,76.7%,88.4%,38.4%,78.8%,-85.6% (active),58.6%,82.9%,77.5%,79.7%,94.3%,89.7%,52.3%,-62.7% (active),94.1%,90.6%,73.4%,9.38% (active),4.66% (active),–,89.8
CCOC(=O)CCN(CC(C)C)C(=S)Nc1ccccc1,99.5%,105%,105%,99.9%,100%,105%,102%,99.8%,105%,102%,100%,98.3%,94.4%,104%,101%,102%,118%,100%,–,–
COc1cc2cc(CN3CCN(c4nccc(-c5ccc6ccccc6c5)n4)CC3)c(=O)[nH]c2cc1OC,21.2%,69%,104%,76.7%,22.9%,60.7%,85.4%,95.1%,90.2%,97.8%,94.5%,51.7%,74.9%,91%,75.7%,99.5%,49.1%,54.1%,–,–
COC1=CC(=O)c2ccccc2C1=O,99.7%,38.9%,33.7%,105%,52.6%,65.7%,47.8%,74.2%,4.09% (active),69.3%,110%,84.8%,71.9%,94%,75.6%,95.6%,–,–,–,107
C=C1C(=O)O[C@H]2[C@H]1CC/C(COC(=O)NCCc1c[nH]c3ccc(OC)cc13)=C\CC[C@@]1(C)O[C@@H]21,-54.7% (active),-15.2% (active),55.5%,51.6%,35.5%,54.7%,64.7%,21.6%,-22.4% (active),62.1%,19.8%,-34.4% (active),-99.3% (active),-13.1% (active),-59% (active),-66.2% (active),-6.35% (active),3.53% (active),–,–
